Compound activity: PubChem BioAssay, The Scripps Research Institute Molecular Screening Center
GSTO1 counter – GSTO1 inhibition, counter-screen for RBBP9 inhibitors. P78417. recombinant GSTO1, activity-based probe fluorescence polarization. inhibition, % at 5.96 µM. hit rate 1.1% among 300,000;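 active = inhibition above the campaign mean inhibition plus 3 SD, cut at about 35% in these data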;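 note: 0% = GSTO1-1 with DMSO and 100% = wells lacking GSTO1-1 enzyme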
Fam108B counter – Fam108B inhibition, counter-screen for RBBP9 inhibitors; recombinant Fam108B, FP-Rh probe fluorescence polarization; inhibition, % at 9.51 µM; hit rate 0.33% among 300,000; AID 1947;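 active = inhibition above the screen mean inhibition plus 3 SD, computed separately per campaign, cut at about 18% in these data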;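 note: inhibitors lower polarization as less probe binds the enzyme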
PME-1 primary – PME-1 (human) inhibition | recombinant PME-1, FP-Rh probe fluorescence polarization | hit rate 0.53% among 320,000 | inhibition, % at 5.9 µM | AID 2130 | Q9Y570;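 active = inhibition above the campaign mean of all compounds plus 3 SD, cut at about 26% in these data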;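 note: competitive labeling of PME-1 active site by serine hydrolase directed probe; 0% = PME-1 with DMSO and 100% = wells lacking PME-1 enzyme; inhibitors block probe labeling so polarization falls and inhibition rises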
Target sequence (Q9Y570 whole entry, looked up): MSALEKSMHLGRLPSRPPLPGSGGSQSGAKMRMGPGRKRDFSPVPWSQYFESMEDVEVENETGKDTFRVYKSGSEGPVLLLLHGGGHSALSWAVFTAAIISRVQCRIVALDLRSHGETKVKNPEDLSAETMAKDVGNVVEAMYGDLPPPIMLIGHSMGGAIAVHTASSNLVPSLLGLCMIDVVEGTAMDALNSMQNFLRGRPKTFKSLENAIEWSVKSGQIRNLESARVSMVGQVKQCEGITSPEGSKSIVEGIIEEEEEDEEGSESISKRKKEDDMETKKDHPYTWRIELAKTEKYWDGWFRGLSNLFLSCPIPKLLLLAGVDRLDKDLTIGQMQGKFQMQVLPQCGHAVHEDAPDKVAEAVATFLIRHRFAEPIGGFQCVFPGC
LYPLA2 counter – LYPLA2 (human) inhibition in PME1 counter-screen; O95372; recombinant LYPLA2, FP-Rh probe fluorescence polarization; inhibition, % at 5.9 µM; hit rate 0.38% among 320,000;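 active = inhibition above the screen-wide mean plus 3 SD, limit set per campaign, cut at about 26% in these data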;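 note: 0% = LYPLA2 with DMSO and 100% = wells lacking LYPLA2 enzyme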
PAD4 FP inh – blocks human protein arginine deiminase 4; Q9UM07; recombinant PAD4, RCA probe fluorescence polarization; inhibition, % at 6.36 µM; hit rate 0.41% among 330,000; AID 485272;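 active = percent inhibition above a cutoff equal to the mean of all tested compounds plus 3 SD, cut at about 15% in these data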;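 note: 0% = PAD4 with RCA probe and DMSO and 100% = probe without PAD4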
LYPLA1 counter – blocks human lysophospholipase 1, a PME1 counter-screen | O75608 | recombinant LYPLA1, FP-Rh probe fluorescence polarization | inhibition, % at 5.9 µM | hit rate 0.16% among 320,000 | AID 2174;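 active = inhibition above the mean of all tested compounds plus 3 SD, set per campaign, cut at about 14% in these data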;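 note: inhibitors block serine hydrolase probe labeling of LYPLA1 so polarization falls; 0% = enzyme with DMSO and 100% = wells lacking LYPLA1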
Target sequence (O75608 whole entry, looked up): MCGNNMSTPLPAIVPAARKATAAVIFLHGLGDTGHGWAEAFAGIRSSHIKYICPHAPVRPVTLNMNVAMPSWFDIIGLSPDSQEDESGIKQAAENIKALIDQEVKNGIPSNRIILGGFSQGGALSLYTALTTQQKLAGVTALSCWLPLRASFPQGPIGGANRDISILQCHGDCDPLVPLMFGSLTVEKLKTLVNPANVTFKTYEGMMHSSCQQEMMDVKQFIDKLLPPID
LYPLA2 conf – counter-screen for PME1 inhibitors: confirmation of human LYPLA2 inhibitors; shares compounds with LYPLA2 counter; AID 2232; inhibition, % at 5.9 µM; hit rate 72% among 1,100; recombinant LYPLA2, FP-Rh probe fluorescence polarization;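 active = mean inhibition across replicates above the hit cutoff set in the primary screen, cut at about 26% in these data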;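 note: blocked labeling of the enzyme by serine hydrolase FP-Rh probe lowers polarization; 0% = enzyme with DMSO and 100% = wells lacking LYPLA2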
LYPLA2 gel ABPP – blocks human acyl-protein thioesterase 2 in gel ABPP; rhLYPLA2 in mouse brain proteome, gel ABPP FP-Rh; inhibition, % at 20 µM; shares compounds with LYPLA2 counter; hit rate 30% among 150;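 active = inhibition of LYPLA2 enzyme probe labeling above about 50%, limit read from the data; inactive = inhibition below that limit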;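 note: loss of FP-Rh probe labeling of the LYPLA2 gel band measured as band density; 0% = DMSO only control band and 100% = blank gel background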
Numbers without * were called inactive; · = no result given. Only some compounds are listed: those with a hit (about 1.8% of all), similar ones and a draw of the others.

SMILES	GSTO1 counter	Fam108B counter	PME-1 primary	LYPLA2 counter	PAD4 FP inh	LYPLA1 counter	LYPLA2 conf	others
CC(=O)c1ccc(N2CCN(c3ccc(S(=O)(=O)N4CCN(C)CC4)cn3)CC2)cc1	-11	-3	2	27*	0	0	35*
COc1ccc(Oc2ccc(N/C=C3\CCCC3=O)cc2)cc1	-6	1	10	39*	-1	7	37*
C=CC[C@H](CC(=O)N(CCO)Cc1ccccc1)C(=O)N[C@@H](COC(=O)[C@@H](CC=C)Cc1ccc(F)cc1)Cc1c[nH]c2ccccc12	·	·	·	·	2	·	·
CC(/C=N/NC(=O)Cn1nnc(N)n1)=C\c1ccc(C(C)C)cc1	1	1	-3	62*	3	-5	70*
Fc1ccccc1COc1ccc(Br)cc1CNCc1ccncc1	10	4	6	27*	6	-4	2
CSc1ccc(/C=N/Nc2nc(C)cc(=O)[nH]2)cc1	-9	2	9	3	2	4	·
COc1ccc(-c2noc(CCC(=O)N3CCN(c4cccc(C(F)(F)F)c4)CC3)n2)cc1	-8	1	1	69*	-4	5	67*	LYPLA2 gel ABPP=70*
COc1cc(/C=C2\CCc3ccccc3C2=O)cc(OC)c1OC	0	4	2	27*	0	3	18
CCOc1ccc(NC(=O)COc2cccc3c2CCN(Cc2cccnc2)C3=O)cc1	-8	4	-6	9	-2	7	·
COc1ccc(N2CCN(C(=O)CCN3C(=O)c4ccccc4S3(=O)=O)CC2)cc1	4	-3	3	34*	-2	-1	34*
CCc1nnc(NS(=O)(=O)c2ccc(NC(=S)NC(=O)/C=C/c3ccc([N+](=O)[O-])cc3)cc2)s1	-15	-2	-4	67*	-2	1	77*	LYPLA2 gel ABPP=37
CN(Cc1nc(-c2ccc(Cl)cc2)no1)C(=O)CCN1C(=O)[C@H]2CC=CC[C@H]2C1=O	-5	-1	1	1	0	1	·
COc1ccc(Sc2ccccc2CN(C)C)cc1OC	10	2	-8	0	2	1	·
O=[N+]([O-])c1ccc(C2CCCC/C2=N/OCc2ccc(F)cc2)c([N+](=O)[O-])c1 (centres undefined)	-5	2	1	-1	-6	-1	·
COc1ccc(/C=C2\SC(=O)N(CC(=O)Nc3cccc(C)c3)C2=O)cc1O	4	-10	-17	41*	-1	-13	38*
COc1ccc(Oc2ccc(N/C=C3/CCCC3=O)cc2)cc1	2	4	4	41*	-3	3	36*
CCCN(CCC)C(=O)c1ccc2c(c1)S(=O)(=O)c1ccccc1C2=O	-3	-1	5	31*	4	5	20
COc1cc(/C=C2\CC/C(=C\c3cc(OC)c(OC)c(OC)c3)C2=O)cc(OC)c1OC	0	-3	-8	-2	-3	-1	·
Cc1ccc(NC(=O)COC(=O)Cc2ccc(Br)cc2)cc1S(=O)(=O)N1CCOCC1	·	·	·	·	-1	·	·
CCOc1cc(/C=N/NC(=O)c2cc(C)n(-c3ccc(F)cc3)c2C)ccc1O	23	5	17	1	0	-4	·
Cc1ccccc1NC(=O)CN1C(=O)S/C(=C\c2cccn2-c2cccc(C(=O)O)c2)C1=O	3	-3	-5	50*	7	-9	74*	LYPLA2 gel ABPP=64*
O=C(NCCNC(=O)c1cc(OCC(F)(F)F)ccc1OCC(F)(F)F)Nc1ccc(OC(F)(F)F)cc1	-4	-11	-11	26*	1	11	35*
COc1ccc(N2CCN(C(=O)c3ccc(C(C)(C)C)cc3)CC2)cc1	3	-1	-2	79*	2	6	87*	LYPLA2 gel ABPP=86*
COc1ccc2c(c1)[C@H]1[C@H](CO2)[C@H](c2ccccc2)[C@]2(C)C(=O)N(CC3CCCO3)CC(=O)N12 (some centres undefined)	·	·	-4	7	-5	1	·
Cc1nnsc1C(=O)N1CCCC(N2CCN(c3cccc(C(F)(F)F)c3)CC2)C1 (centres undefined)	12	-4	-2	55*	-2	4	56*	LYPLA2 gel ABPP=28
SMILES	GSTO1 counter	Fam108B counter	PME-1 primary	LYPLA2 counter	PAD4 FP inh	LYPLA1 counter	LYPLA2 conf	others
CCOc1ccc(-c2noc(CCCC(=O)NCC3CCCO3)n2)cc1OC (centres undefined)	2	3	-10	6	-3	1	·
C#CCOCCOCCOCCNc1nc(N2CCN(C(=O)CCCCCCCCCCNC(=O)Cn3cc(C[C@@H](C)O)nn3)CC2)nc(N2CCN(C(=O)CCCCCCCCCCNC(=O)[C@@H]([C@H](C)CC)n3cc(CCCCCN)nn3)CC2)n1	4	-2	0	31*	0	0	28*
CCOc1ccc(OCCC(=O)N(CC)CC(=O)NCc2ccc(Cl)cc2)cc1	9	2	2	-1	0	-1	·
CCCCn1c(N)c(N(Cc2ccccc2OC)C(=O)c2ccc([N+](=O)[O-])s2)c(=O)[nH]c1=O	18	0	1	5	-8	0	·
O=C(NCCN1CCCC1)c1ccccc1Cl	2	2	5	4	3	-3	·
COc1ccc(-c2noc(CCC(=O)N3CCN(c4cccc(OC)c4)CC3)n2)cc1	·	·	·	·	-2	·	·
COc1cc(/C=N/Nc2ccc([N+](=O)[O-])cc2S(=O)(=O)N2CCOCC2)cc(OC)c1OC	4	0	1	1	-1	2	·
Cc1ccc([N+](=O)[O-])c(OCCN2CCC(Cc3ccccc3)CC2)c1	5	-3	0	8	-2	-2	·
Cc1ccc(/C=N\NC(=O)C2COc3cc4ccccc4cc3O2)o1 (centres undefined)	9	8	-2	-8	-2	-5	·
CC[C@@]1(C(=O)OC)N[C@H](CN(C)S(=O)(=O)c2ccccc2)[C@@H]2C(=O)N(C)C(=O)[C@@H]21	·	·	·	·	-2	·	·
O=C(CCCN1CCC(O)(c2ccc(Br)cc2)CC1)c1ccc(F)cc1	-4	7	9	18	2	2	·
CN(C)C(=O)N1CCC(C(=O)N2CCCC(C(=O)c3ccc(C(C)(C)C)cc3)C2)CC1 (centres undefined)	6	2	3	34*	2	4	34*
COc1cccc(N2CCN(C(=O)c3ccc(-c4ccccc4)cc3)CC2)c1	-5	-2	-1	30*	1	2	26*
